Assay in all cases: HT-SELEX; high values mean tight binding
Common to all, as to settings: protein: recombinant; vector His6-GST; dsDNA, one strand shown

One experiment has as its target T1, SALL4 ZFC4 WT (HT-SELEX) (Mus musculus, UniProt Q8BX22 870-940).
T1 sequence: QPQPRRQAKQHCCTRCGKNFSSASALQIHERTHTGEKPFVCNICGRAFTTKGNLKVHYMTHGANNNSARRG
An outline of the steps: (§1)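 A 100 µl reaction of 10 mM Tris–HCl pH 7.5, 50 mM NaCl, poly(dI-dC) and DTT held purified recombinant mouse SALL4 zinc finger cluster 4 (residues 870–940, 1 µg) and library DNA (1.5 µg first cycle, 200 ng later) for 10 min at room temperature. Complexes captured on Ni2+ beads were washed, PCR-amplified and reselected for up to 6 cycles, in triplicate, then MiSeq-sequenced and scanned for 6-mers. Binding signal is the read fraction of each canonical k-mer expressed as fold change over the initial random library.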

For experiment [1], the target named is T2, SALL4 ZFC4 R900W (HT-SELEX) (Mus musculus, UniProt Q8BX22 870-940, R900W).
T2 sequence: T1 sequence with R31W
An outline of the steps:
as §1

Experiment [2] addresses T3, SALL4 ZFC4 G921D (HT-SELEX) (Mus musculus, UniProt Q8BX22 870-940, G921D).
T3 sequence: T1 sequence with G52D
An outline of the steps:
as §1

Changes are numbered by the printed parent chain.

Take CATCTA: the binding signal came to 1.33 ± 0.0229 fold-change vs cycle 0 with SALL4 ZFC4 WT (HT-SELEX), 1.41 ± 0.0368 fold-change vs cycle 0 in experiment [1] and 1.38 ± 0.068 fold-change vs cycle 0 in experiment [2].

In the case of ACTTGC, the binding signal with SALL4 ZFC4 WT (HT-SELEX) is 0.656 ± 0.0276 fold-change vs cycle 0; in experiment [1], 0.723 ± 0.0488 fold-change vs cycle 0; in experiment [2], 0.815 ± 0.0179 fold-change vs cycle 0.

On to CGACTC, for which the binding signal with SALL4 ZFC4 WT (HT-SELEX) is 0.311 ± 0.0133 fold-change vs cycle 0; in experiment [1], 0.391 ± 0.0309 fold-change vs cycle 0; in experiment [2] it was 0.53 ± 0.0873 fold-change vs cycle 0.

With AACCGA, the binding signal with SALL4 ZFC4 WT (HT-SELEX) was 0.657 ± 0.0177 fold-change vs cycle 0; in experiment [1], 0.7295 ± 0.00455 fold-change vs cycle 0; in experiment [2], 0.812 ± 0.0455 fold-change vs cycle 0.

As to GATAAA, the binding signal with SALL4 ZFC4 WT (HT-SELEX) was 2.01 ± 0.0629 fold-change vs cycle 0; in experiment [1], 1.92 ± 0.127 fold-change vs cycle 0; in experiment [2] it was 1.69 ± 0.118 fold-change vs cycle 0.

Take AGTACC: the binding signal in the experiment with SALL4 ZFC4 WT (HT-SELEX) was determined as 0.813 ± 0.0272 fold-change vs cycle 0; in experiment [1], 0.947 ± 0.0311 fold-change vs cycle 0; in experiment [2] it was 0.981 ± 0.037 fold-change vs cycle 0.

Take ACTTAC: the binding signal was 1.44 ± 0.0822 fold-change vs cycle 0 with SALL4 ZFC4 WT (HT-SELEX), 1.6 ± 0.106 fold-change vs cycle 0 in experiment [1] and 1.47 ± 0.146 fold-change vs cycle 0 in experiment [2].

As to ATATCA, the results for the binding signal (with SALL4 ZFC4 WT (HT-SELEX); in experiment [1]; in experiment [2]) were 2.74 ± 0.247 fold-change vs cycle 0, 2.05 ± 0.0942 fold-change vs cycle 0 and 1.83 ± 0.136 fold-change vs cycle 0, respectively.

TCACGA: the values for the binding signal (with SALL4 ZFC4 WT (HT-SELEX); in experiment [1]; in experiment [2]) were 0.737 ± 0.0222 fold-change vs cycle 0, 0.841 ± 0.0178 fold-change vs cycle 0 and 0.889 ± 0.0148 fold-change vs cycle 0, respectively.

As to GATATC, the binding signal with SALL4 ZFC4 WT (HT-SELEX) was 1.46 ± 0.0542 fold-change vs cycle 0; in experiment [1] it was 1.45 ± 0.075 fold-change vs cycle 0; in experiment [2], 1.39 ± 0.0375 fold-change vs cycle 0.

For AAGAAT, the binding signal with SALL4 ZFC4 WT (HT-SELEX) was determined as 2.15 ± 0.0737 fold-change vs cycle 0; in experiment [1] it was 2.2 ± 0.103 fold-change vs cycle 0; in experiment [2], 1.91 ± 0.167 fold-change vs cycle 0.

Regarding ACGTCA, the binding signal with SALL4 ZFC4 WT (HT-SELEX) came to 0.686 ± 0.00954 fold-change vs cycle 0; in experiment [1], 0.776 ± 0.0221 fold-change vs cycle 0; in experiment [2], 0.847 ± 0.0153 fold-change vs cycle 0.

As for AATGCG, the binding signal in the experiment with SALL4 ZFC4 WT (HT-SELEX) came out at 0.428 ± 0.0345 fold-change vs cycle 0; in experiment [1] it was 0.473 ± 0.0206 fold-change vs cycle 0; in experiment [2] it was 0.61 ± 0.0401 fold-change vs cycle 0.

Consider AATGGC, for which the binding signal was 0.467 ± 0.0217 fold-change vs cycle 0 in the experiment with SALL4 ZFC4 WT (HT-SELEX), 0.534 ± 0.0101 fold-change vs cycle 0 in experiment [1] and 0.662 ± 0.067 fold-change vs cycle 0 in experiment [2].

Take ACCCTA: the binding signal worked out at 0.864 ± 0.0329 fold-change vs cycle 0 in the experiment with SALL4 ZFC4 WT (HT-SELEX), 0.973 ± 0.0359 fold-change vs cycle 0 in experiment [1] and 0.982 ± 0.053 fold-change vs cycle 0 in experiment [2].

On to ATCAAC, for which the values for the binding signal (in the experiment with SALL4 ZFC4 WT (HT-SELEX); in experiment [1]; in experiment [2]) were 1.34 ± 0.0602 fold-change vs cycle 0, 1.45 ± 0.0864 fold-change vs cycle 0 and 1.42 ± 0.0753 fold-change vs cycle 0, respectively.

Regarding CTCGAG, the binding signal was found to be 0.462 ± 0.0432 fold-change vs cycle 0 with SALL4 ZFC4 WT (HT-SELEX), 0.548 ± 0.0598 fold-change vs cycle 0 in experiment [1] and 0.638 ± 0.046 fold-change vs cycle 0 in experiment [2].

With AATCGC, the binding signal with SALL4 ZFC4 WT (HT-SELEX) was 0.437 ± 0.0162 fold-change vs cycle 0; in experiment [1], 0.483 ± 0.0175 fold-change vs cycle 0; in experiment [2], 0.628 ± 0.0598 fold-change vs cycle 0.

Consider TAATAA, for which the binding signal came to 5.02 ± 0.619 fold-change vs cycle 0 in the experiment with SALL4 ZFC4 WT (HT-SELEX), 2.78 ± 0.312 fold-change vs cycle 0 in experiment [1] and 2.32 ± 0.357 fold-change vs cycle 0 in experiment [2].

Turning to AAGATT, the binding signal with SALL4 ZFC4 WT (HT-SELEX) stood at 2.05 ± 0.0988 fold-change vs cycle 0; in experiment [1], 2.08 ± 0.121 fold-change vs cycle 0; in experiment [2], 1.88 ± 0.183 fold-change vs cycle 0.

On to GCTTAC, for which the binding signal with SALL4 ZFC4 WT (HT-SELEX) turned out to be 0.774 ± 0.0137 fold-change vs cycle 0; in experiment [1] it was 0.852 ± 0.0208 fold-change vs cycle 0; in experiment [2] it was 0.908 ± 0.0208 fold-change vs cycle 0.

For the sequence AGCCTG, the binding signal with SALL4 ZFC4 WT (HT-SELEX) is 0.325 ± 0.0218 fold-change vs cycle 0; in experiment [1], 0.402 ± 0.0338 fold-change vs cycle 0; in experiment [2], 0.531 ± 0.0708 fold-change vs cycle 0.

As to AAGATA, the binding signal in the experiment with SALL4 ZFC4 WT (HT-SELEX) worked out at 2.25 ± 0.105 fold-change vs cycle 0; in experiment [1], 2.22 ± 0.148 fold-change vs cycle 0; in experiment [2] it was 1.9 ± 0.223 fold-change vs cycle 0.

For the sequence CCTGAA, the binding signal in the experiment with SALL4 ZFC4 WT (HT-SELEX) was 0.792 ± 0.0306 fold-change vs cycle 0; in experiment [1], 0.933 ± 0.0447 fold-change vs cycle 0; in experiment [2], 0.951 ± 0.0276 fold-change vs cycle 0.

Regarding GTGTGA, the binding signal with SALL4 ZFC4 WT (HT-SELEX) worked out at 0.748 ± 0.0198 fold-change vs cycle 0; in experiment [1], 0.881 ± 0.0312 fold-change vs cycle 0; in experiment [2] it was 0.9 ± 0.0278 fold-change vs cycle 0.

Take CTGACC: the binding signal with SALL4 ZFC4 WT (HT-SELEX) was found to be 0.426 ± 0.0325 fold-change vs cycle 0; in experiment [1] it was 0.52 ± 0.0363 fold-change vs cycle 0; in experiment [2], 0.621 ± 0.0521 fold-change vs cycle 0.

ATTTCC: the values for the binding signal (with SALL4 ZFC4 WT (HT-SELEX); in experiment [1]; in experiment [2]) were 1.33 ± 0.0842 fold-change vs cycle 0, 1.28 ± 0.0652 fold-change vs cycle 0 and 1.25 ± 0.0764 fold-change vs cycle 0, respectively.

Consider CAGGTC, for which the binding signal in the experiment with SALL4 ZFC4 WT (HT-SELEX) was determined as 0.406 ± 0.041 fold-change vs cycle 0; in experiment [1], 0.487 ± 0.0258 fold-change vs cycle 0; in experiment [2], 0.603 ± 0.0536 fold-change vs cycle 0.

For ACGTCT, the binding signal was found to be 0.744 ± 0.0352 fold-change vs cycle 0 in the experiment with SALL4 ZFC4 WT (HT-SELEX), 0.85 ± 0.0392 fold-change vs cycle 0 in experiment [1] and 0.941 ± 0.0281 fold-change vs cycle 0 in experiment [2].

Consider TAGGAA, for which the values for the binding signal (in the experiment with SALL4 ZFC4 WT (HT-SELEX); in experiment [1]; in experiment [2]) were 1.42 ± 0.0275 fold-change vs cycle 0, 1.51 ± 0.0439 fold-change vs cycle 0 and 1.41 ± 0.0855 fold-change vs cycle 0, respectively.

CGGTAG: the binding signal is 0.351 ± 0.018 fold-change vs cycle 0 with SALL4 ZFC4 WT (HT-SELEX), 0.418 ± 0.01 fold-change vs cycle 0 in experiment [1] and 0.514 ± 0.0341 fold-change vs cycle 0 in experiment [2].

As for CGTGAC, the results for the binding signal (in the experiment with SALL4 ZFC4 WT (HT-SELEX); in experiment [1]; in experiment [2]) were 0.379 ± 0.0323 fold-change vs cycle 0, 0.463 ± 0.0197 fold-change vs cycle 0 and 0.556 ± 0.043 fold-change vs cycle 0, respectively.

As for AAAGTT, the binding signal with SALL4 ZFC4 WT (HT-SELEX) turned out to be 1.85 ± 0.124 fold-change vs cycle 0; in experiment [1], 1.9 ± 0.107 fold-change vs cycle 0; in experiment [2], 1.7 ± 0.189 fold-change vs cycle 0.

In the case of ATGGTA, the binding signal with SALL4 ZFC4 WT (HT-SELEX) was 1.45 ± 0.0382 fold-change vs cycle 0; in experiment [1], 1.48 ± 0.0495 fold-change vs cycle 0; in experiment [2], 1.4 ± 0.052 fold-change vs cycle 0.

As for CATTTC, the binding signal is 1.25 ± 0.0444 fold-change vs cycle 0 with SALL4 ZFC4 WT (HT-SELEX), 1.26 ± 0.0656 fold-change vs cycle 0 in experiment [1] and 1.23 ± 0.0622 fold-change vs cycle 0 in experiment [2].

As for ATATTC, the binding signal with SALL4 ZFC4 WT (HT-SELEX) came to 2.62 ± 0.255 fold-change vs cycle 0; in experiment [1], 1.95 ± 0.1 fold-change vs cycle 0; in experiment [2], 1.78 ± 0.19 fold-change vs cycle 0.

TGCACA: the results for the binding signal (with SALL4 ZFC4 WT (HT-SELEX); in experiment [1]; in experiment [2]) were 0.529 ± 0.0293 fold-change vs cycle 0, 0.586 ± 0.0273 fold-change vs cycle 0 and 0.698 ± 0.0457 fold-change vs cycle 0, respectively.

Regarding AGATGC, the binding signal was found to be 0.625 ± 0.0322 fold-change vs cycle 0 with SALL4 ZFC4 WT (HT-SELEX), 0.721 ± 0.0174 fold-change vs cycle 0 in experiment [1] and 0.833 ± 0.0268 fold-change vs cycle 0 in experiment [2].

Turning to ATCGTC, the results for the binding signal (with SALL4 ZFC4 WT (HT-SELEX); in experiment [1]; in experiment [2]) were 0.685 ± 0.0177 fold-change vs cycle 0, 0.755 ± 0.0322 fold-change vs cycle 0 and 0.852 ± 0.0307 fold-change vs cycle 0, respectively.

For AACTAT, the binding signal was determined as 2.16 ± 0.123 fold-change vs cycle 0 in the experiment with SALL4 ZFC4 WT (HT-SELEX), 1.96 ± 0.0882 fold-change vs cycle 0 in experiment [1] and 1.76 ± 0.173 fold-change vs cycle 0 in experiment [2].

In the case of ATGTCC, the figures for the binding signal (in the experiment with SALL4 ZFC4 WT (HT-SELEX); in experiment [1]; in experiment [2]) were 0.723 ± 0.0385 fold-change vs cycle 0, 0.831 ± 0.0392 fold-change vs cycle 0 and 0.904 ± 0.0203 fold-change vs cycle 0, respectively.

Take ATTTTG: the binding signal in the experiment with SALL4 ZFC4 WT (HT-SELEX) turned out to be 1.66 ± 0.083 fold-change vs cycle 0; in experiment [1], 1.5 ± 0.0395 fold-change vs cycle 0; in experiment [2], 1.44 ± 0.0553 fold-change vs cycle 0.

The values are drawn from article PMC9838217, “Structure of SALL4 zinc finger domain reveals link between AT-rich DNA binding and Okihiro syndrome”.
